Compound activity: PubChem BioAssay, Sanford-Burnham Center for Chemical Genomics
Many of the other results were omitted from the sample, so hits are more common in it than they were.
DUSP3 inh: VHR1 phosphatase inhibitors, primary screen, biochemical, colorimetric, HTS | actives 0.7% (n = 50,000) | Dual specificity protein phosphatase 3 (Homo sapiens), P51452 | recombinant VHR phosphatase, colorimetric substrate read-out | inhibition, % at 20 µM; in the data active = inhibition above about 60%
Target sequence (P51452 whole entry, looked up): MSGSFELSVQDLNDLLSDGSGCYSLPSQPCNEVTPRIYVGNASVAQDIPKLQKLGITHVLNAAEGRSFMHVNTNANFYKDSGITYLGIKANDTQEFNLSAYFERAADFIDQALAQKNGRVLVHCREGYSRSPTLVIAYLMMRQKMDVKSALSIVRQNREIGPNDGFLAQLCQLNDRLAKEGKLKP
* = called active by the depositor.

SMILES | DUSP3 inh
CCCOc1ccc(/C=C2/C(=O)NC(=O)N(c3ccc(OCC)cc3)C2=O)cc1OC | -5
COc1ccccc1/C=C1\SC(=S)N(NC(=O)c2ccc([N+](=O)[O-])cc2)C1=O | -7
COc1ccc(C(=O)Oc2ccc(Cl)cc2)cc1S(=O)(=O)N1CCOCC1 | 10
CCCCOc1ccc(C(=O)O/N=C(/c2ccncc2)c2ccc([N+](=O)[O-])cc2)cc1 | -27
O=C(Oc1ccc(/C=N/O)cc1)c1ccc(Br)cc1 | 104*
Cc1ccc(N2NC(=O)/C(=C/c3ccc4c(c3)OCO4)C2=O)cc1C | -6
S=C(NCCN1CCOCC1)Nc1cccc(Cl)c1 | 12
Cc1nn(S(=O)(=O)c2ccccc2[N+](=O)[O-])c(C)c1Sc1ccc([N+](=O)[O-])cc1 | -27
O=C(Nc1ccc(Cl)cn1)C(Sc1ccccc1)c1ccccc1 (stereo unspecified) | -14
CCc1ccc(-n2c(C)cc(/C=C3/NC(=S)NC3=O)c2C)cc1 | -16
Cc1ccc(N(CC(=O)NC2CCCC2)S(=O)(=O)c2ccccc2)cc1 | 1
CC(C)c1ccc(/C=C2\SC(=S)NC2=O)cc1[N+](=O)[O-] | 79*
Cc1cccc(NC(=O)c2c(NC(=O)C(C)(C)C)sc3c2CCCC3)c1 | 88*
O=[N+]([O-])c1ccc(Cl)cc1NCc1ccccc1 | 5
Cc1ccc2nc(N/N=C/c3ccc4ncccc4c3)nc(-c3ccccc3)c2c1 | -11
CN1C(=O)/C(=C\c2ccc(Sc3ccc(Cl)cc3)o2)SC1=S | 62*
COc1cc(C=Nc2ccc(Nc3ccccc3)cc2)ccc1OCc1ccccc1 | 2
COc1ccc(C2CC(=O)C3=C(C2)Nc2ccccc2NC3c2ccc(C)o2)cc1 (stereo unspecified) | 94*
COc1cc(/C=C2/C(=N)N3N=C(C(C)C)SC3=NC2=O)cc(Cl)c1OCCOc1ccccc1 | 4
CC(C)=C1C(=O)NN(c2ccc(C)c(Cl)c2)C1=O | 0
CCOC(=O)c1c(NC(=O)c2cccc(OC)c2)sc(C(=O)Nc2ccccc2F)c1C | 115*
CCN(CC)c1ccc(C(=O)Nc2ccc(F)cc2F)cc1 | -4
COc1ccccc1/C=N/n1c(-c2ccccc2C)nc2ccccc2c1=O | -4
O=C(/C=C/c1ccco1)Nc1ccc(Cl)c(Cl)c1 | 10
CN1CCC(=NNC(=O)c2cccc([N+](=O)[O-])c2)CC1 | -14
SMILES | DUSP3 inh
Cc1cc(=O)oc2cc(OC/C(=N\O)c3ccc(Cl)cc3)c(Cl)cc12 | 106*
O=c1nc(/C=C/c2ccc(N3CCOCC3)cc2)cc(C(F)(F)F)[nH]1 | 0
CCOC(=O)c1ccc(-n2c(C)cc(C=C3C(=O)c4ccccc4C3=O)c2C)cc1 | -22
CCc1ccc(-c2csc(N)n2)cc1 | 15
COc1cccc(/C=C2/C(=O)NC(=O)N(c3cc(C)cc(C)c3)C2=O)c1O | -8
Cc1ccc(N2C(=O)NC(=O)/C(=C/c3cccc(C(F)(F)F)c3)C2=O)cc1 | -5
CCn1c(O)c(N=NC(=O)c2ccccc2Cl)c2ccccc21 | -10
Cc1ccc(/C=C2\SC(=S)N(NC(=O)c3cccc([N+](=O)[O-])c3)C2=O)cc1 | -23
O=C(O)c1cccc(-c2ccc(/C=N/Nc3ccc([N+](=O)[O-])cn3)o2)c1 | 90*
O=C(NCCOc1cccc2ccccc12)Nc1cc(F)c(F)cc1Cl | 13
Cc1ccc(/C=C(\C#N)c2nc(-c3cccc([N+](=O)[O-])c3)cs2)o1 | 21
CCOC(=O)C1=NNC2C(=O)N(c3cc(OC)ccc3OC)C(=O)C12 (stereo unspecified) | -3
Cc1cccc(NC(=O)c2cc(-c3cccs3)nc3ccccc23)c1 | -11
O=C(N/N=C/c1cc(I)cc(I)c1O)C(O)c1ccccc1 (stereo unspecified) | -8
O=C(O/C(=C/c1nccn1Cc1ccccc1Cl)c1ccc(F)cc1)c1ccc(F)cc1 | 110*
COc1ccc(N2C(=O)/C(=C/c3ccc(-c4ccc(C(=O)O)cc4)o3)C(=O)NC2=S)cc1 | 32
CCCOc1ccc(N2C(=O)CC(SC(N)=Nc3ccccc3)C2=O)cc1 (stereo unspecified) | -37
CCOC(=O)c1[nH]cnc1C(=O)Nc1ccc(Br)cc1 | -22
COc1ccc(Oc2ccc(Oc3ccc(OC)cc3)cc2)cc1 | -9
COc1ccc(C(=O)N=Nc2c(O)n(CN3CCCC3)c3ccccc23)cc1 | 1
COc1ccc(S(=O)(=O)N2CCN(C(=O)c3cccc(F)c3)CC2)cc1 | -21
CCC(=O)Nc1ccc(O)c(-c2nc3cc(C)c(C)cc3o2)c1 | 9
CC(C)c1ccc(N2C(=O)NC(=O)/C(=C/c3ccc(N(C)C)cc3)C2=O)cc1 | 37
COc1ccc(C(=O)Nc2ccccc2C)cc1OC | -14
CC1(C(=O)NCc2cccs2)CC1(Br)Br (stereo unspecified) | -5
SMILES | DUSP3 inh
COc1ccccc1NC(=O)c1cc2cccc(OC)c2oc1=O | -4
O=C(NN1C(=O)c2ccc(C(=O)c3ccc4c(c3)C(=O)N(NC(=O)c3ccncc3)C4=O)cc2C1=O)c1ccncc1 | -16
O=C1N=c2ccccc2=C1c1sc(Nc2cccc(O)c2)nc1O | 0
O=C(Nc1ccc(Cl)cc1)Nc1nnc(-c2ccccc2Cl)s1 | 28
COc1ccc(C2=C/C(=C3\OC(=O)c4ccccc43)C(=O)O2)cc1 | 42
O=C1NC(=S)NC(=O)C1=Cc1ccc(-c2ccc([N+](=O)[O-])cc2Br)o1 | 64*
O=C1NC(=O)/C(=C\c2ccc(-c3cccc([N+](=O)[O-])c3)o2)S1 | -2
O=C(Nc1ccc2ccccc2c1)C1COc2ccccc2O1 (stereo unspecified) | 5
COc1ccccc1NCCC(=O)c1ccccc1 | -11
Cc1nc2ncccn2c1-c1csc(Nc2cccc(O)c2)n1 | 61
O=C1/C(=C\c2ccc(-c3ccc([N+](=O)[O-])cc3)o2)SC(=S)N1c1ccc(O)cc1 | 59
O=C(Nc1nc(-c2ccc(Br)cc2)cs1)c1cc2ccccc2o1 | 24
O=C1Nc2ccc(Br)c3cccc1c23 | -4
COc1cc(/C=C2/SC(=S)N(CC(=O)O)C2=O)ccc1OCc1ccccc1 | -7
Cc1c(Cl)cccc1NC(=O)C1(C)CC2c3ccccc3C1c1ccccc12 (stereo unspecified) | 79*
CCOC(=O)NC(NC(=O)OCC)c1cccc([N+](=O)[O-])c1 | -18
COc1ccc(OC)c(NC(=O)COc2ccc(C)c(C)c2)c1 | -5
N#C/C(=C\c1ccc(-c2ccc(Br)cc2)o1)C(N)=O | -7
Cc1sc(NC(=O)c2cc(-c3cccs3)nc3ccccc23)c(C(N)=O)c1C | 88*
Cc1cccc(NC(=O)C2C(c3ccccc3)=C2c2ccccc2)c1C | -2
O=C1c2cccc3c4ccccc4n(c23)C(=O)C1(O)O | 90*
CC1(C)CC(=O)C2=C(C1)Nc1ccccc1NC2c1coc2ccccc2c1=O (stereo unspecified) | 3
O=C1NC(=S)S/C1=C\c1ccc(N2CCCCC2)c([N+](=O)[O-])c1 | -37
COc1ccc2c(c1)CCC/C2=N/OC(=O)c1ccc(OC)c([N+](=O)[O-])c1 | -10
CCOc1cc(C=C2C(=O)NC(=O)NC2=O)ccc1OCc1ccccc1 | 6
SMILES | DUSP3 inh
COc1ccc(OC)c(CN2CCN(Cc3ccc(Br)cc3)CC2)c1 | 9
COC(=O)c1c(NC(=O)c2ccc(F)cc2)sc(Cc2ccccc2)c1C | -8
CC(C)c1ccc(N2C(=O)NC(=O)/C(=C/c3ccc([N+](=O)[O-])o3)C2=O)cc1 | 85*
COc1cccc(C(=O)N2c3ccccc3C(N(C(=O)C(F)(F)F)c3ccccc3)CC2C)c1 (stereo unspecified) | 0
CCOC(=O)C1=NNC(C(=O)c2ccc(Cl)cc2)C1c1ccc(OC)cc1 (stereo unspecified) | 115*
COc1cccc(-c2cc(C(=O)Nc3nn[nH]n3)c3ccccc3n2)c1 | -11
CCCOc1c(I)cc(I)cc1/C=C(/C#N)c1nc2ccc(C)cc2[nH]1 | -14
COc1ccc2ccccc2c1/C=C1/C(=O)NC(=O)N(c2cccc(Br)c2)C1=O | 101*
CCC1=NN2C(=N)/C(=C/c3ccc(OCCOc4cccc(OC)c4)c(OC)c3)C(=O)N=C2S1 | -11
COc1cccc(CN(CCc2ccc3c(c2)OCO3)Cc2cccc(OC)c2)c1 | -17
Cc1ccsc1/C=C1\SC(=S)N(CC(C)C)C1=O | 7
